Laboratory results reported in PubChem BioAssay (NCI).
This is part of a sample that, as a whole, favours compounds with a hit. Of some 83,000 tested, about 20% had one in any assay.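 Step 1: grow cells in 96-well plates. Step 2: add test compound at a single concentration. Step 3: incubate 48 h. Step 4: record percent growth.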 Values without a mark were called inactive. Active and inactive are the calls of the source. The calls were made as follows: active = growth percent below 10; inactive = the rest.

The molecules below were run on HL-60(TB) leukemia (assay: NCI-60 one-dose screen, 48 h (100 = growth as untreated, 0 = no growth, -100 = all killed)). Conditions: 10 µM unless noted.
Molecule [Cu+].[NH-][C@H]1C[N-]C(=O)[C@H]([C@H]2CCN=C(N)N2)[N-]C(=O)/C(=C\NC(N)=O)[N-]C(=O)[C@H](CNC(=O)C[C@@H](N)CCCN)[N-]C(=O)[C@H](CO)[N-]C1=O has a growth of 104%.
Molecule CC(C)=CC(=O)OCC(=O)O[C@@H]1C[C@]2(C(C)C)O[C@@]1(C)[C@@H]1CC[C@@H](C)[C@H]1[C@@H]2OC(=O)/C=C/c1ccccc1 has a growth of 85%.
Work on CC/C(=C(/c1ccc(Cl)cc1)c1ccc(OCCN(CC)CC)cc1)c1ccc(OC)cc1 yielded a growth of 33.3%.
With C=C(C)[C@@H]1CC[C@]2(C)[C@H](CC=C3[C@@H]4CC(C)(C)CC[C@]4(CO)CC[C@]32C)[C@@]1(C)CCCN the growth was -68.9% (active).
Cc1cc(N/N=C/c2ccccn2)nc2ccccc12 was tested, and the growth was -12.8% (active).
Molecule Cc1nc2ccc(-n3c(-c4ccc(Cl)cc4)nc4ccccc4c3=O)cc2n1Cc1ccccc1 has a growth of 78.2%.
OCCn1cc(-c2nc(-c3c[nH]c4ncccc34)cs2)c2ccccc21 showed a growth of 79.1%.
O=C1/C(=C/c2ccc(F)cc2)CN(C(=O)C(Cl)Cl)C/C1=C\c1ccc(F)cc1 was tested, and the growth was -34% (active).
Work on O=C(CCc1nnc(Cn2cncn2)o1)c1nc2ccccc2[nH]1 yielded a growth of 108%.
CCOC(=O)C/C(=N\Nc1cc(=O)[nH]c2ccc(Br)cc12)C(=O)OCC was tested, and the growth was -7.84% (active).
In the case of CC1(C)C(=O)/C(=C\c2ccco2)C[C@]2(C)[C@H]3CC=C4[C@@H]5C[C@](C)(C(=O)O)CC[C@]5(C)CC[C@@]4(C)[C@]3(C)CC[C@@H]12, the growth is reported as -21.1% [100 µM] (active).
COc1ccc2[nH]c(-c3ccccc3)c(C=C(C#N)C#N)c2c1 was tested, and the growth was -49.1% (active).
In the case of O=C1OCC2=C1C(c1cccc(F)c1)c1cc3c(cc1N2CCO)OCCO3 (stereo not given), the growth is reported as -34.5% (active).
Work on C=NNc1ccccc1 yielded a growth of 117%.
Work on O=[N+]([O-])c1cc2c(cc1Br)C1C(C3C2C(Cl)(Cl)C(Cl)=C(Cl)C3(Cl)Cl)C(Cl)(Cl)C(Cl)=C(Cl)C1(Cl)Cl (stereo not given) yielded a growth of 110%.
In the case of O=C(Nc1ccc(-n2cc(-c3ccncc3)c(-c3ccc(Cl)c(O)c3)n2)cc1)N1CCOCC1, the growth is reported as 108%.
COC(=O)C(N)CSC(c1ccccc1)(c1ccccc1)c1ccccc1 (stereo not given) was tested, and the growth was -28.7% (active).
C=CC(=O)N1CCC[C@@H](n2nc(-c3ccc(Oc4ccccc4)cc3)c3c(N)ncnc32)C1 gave a growth of 82.5%.
Work on CCN(c1cc(-c2ccc(CN3CCC(/C=C/S(=O)(=O)c4ccccc4)CC3)cc2)cc(C(=O)NCc2c(C)cc(C)[nH]c2=O)c1C)C1CCOCC1 yielded a growth of 23.4%.
COc1cccc(C2CC(=O)Nc3c2c(C)nn3-c2nc3ccccc3[nH]2)c1OC (stereo not given) was tested, and the growth was 18.9%.
For N=C1/C(=C2\NC3C=CC=CC3S2)C(c2ccc(Cl)cc2)C2C(=O)N(c3ccccc3)C(=S)N12 (stereo not given), the growth was 100%.
With CC(C)(C)[Si](C)(C)OC1[C@@H](O[Si](C)(C)C(C)(C)C)[C@@H](CNC(=O)NC(=O)NC(=O)CI)O[C@H]1n1cnc2c(NC(=O)Nc3ccccc3)ncnc21 (stereo not given in full) the growth was -67.1% (active).
In the case of C=C(C)[C@@H]1CC[C@]2(C(=O)OC)CC[C@]3(C)[C@H](CC[C@@H]4[C@@](C)(CCc5nn[nH]n5)[C@H](C(=C)C)CC[C@]43C)[C@@H]12, the growth is reported as -11% [100 µM] (active).
For CCN1C(=O)N(CC)C2C1NC(=S)N2/N=C/C=C/c1ccccc1 (stereo not given), the growth was -39.2% (active).
O=C1c2cccnc2C(=O)c2c1c(C(=O)OCCN1CCOCC1)c1ccccn21 was tested, and the growth was -36.4% (active).
Nc1c(C(=O)Nc2cccc3ncccc23)sc2nc3c(cc12)C(=O)CCC3 gave a growth of 32.8%.
Work on Clc1nc2ccccc2cc1Cn1nnc(Cc2ccccc2)n1 yielded a growth of 87.9%.
In the case of O=S(=O)(NCCCNc1nccc(-c2c(-c3cccc(O)c3)nc3occn23)n1)c1ccc(Cl)cc1, the growth is reported as 56.1%.
In the case of N#Cc1ccc(O)c(C2=NCC(Cc3ccccc3)O2)c1 (stereo not given), the growth is reported as 44%.
For Cc1ccc(/C=C(\C#N)n2nnc3cc(F)c(F)cc32)cc1, the growth was -1.91% (active).
For Oc1c(CN2CCN(c3ccccc3F)CC2)cc(Br)c2cccnc12, the growth was -34.4% (active).
With O=C(CCN1CCCC1)Nc1ccc2c(NCCc3ccccc3)c3ccccc3nc2c1 the growth was -58% (active).
Work on CCOCCC(=O)O yielded a growth of 106%.
Work on CC1CCC(C(C)C)C(NN)C1 (stereo not given) yielded a growth of 70.2%.
Molecule O=C(Nc1cccc2c(O)c(N=Nc3ccc(S(=O)(=O)Nc4nccs4)cc3)cc(N=Nc3ccc(S(=O)(=O)Nc4nccs4)cc3)c12)C(Cl)Cl has a growth of 102%.
Molecule Fc1ccc(/C=C/[C@@H]2C[C@@H](F)CCO2)cc1 has a growth of 56.1%.
For COc1ccc(-c2ccc(=O)oc2-c2cc(OC)c(OC)c(OC)c2)cc1O, the growth was -55.6% (active).
Molecule CCC1(C(C)C)NC(=O)NC1=O (stereo not given) has a growth of 100%.
In the case of O=c1cn[nH]c2ccc(Br)cc12, the growth is reported as 85.5%.
CCCC/C=C/[C@@H]1C[C@H]1CCO was tested, and the growth was 111%.
